Data from the supplement of paper PMC10849652.
Targets with a hit are over-represented here; the source holds about 8,800 in all. About 0.5% of all pairs of compound and target were hits. Unmarked numbers belong to inactive results.

How the values were obtained:
Assay in all cases: log2 fold change, soluble protein after heating vs DMSO (PISA); higher = thermal stabilisation; K562 lysate, 10 uM; active = over 0.2 and 3.5 SD of the protein, either way, in both replicates (recomputed)
[1] = compound: CS(=O)(=O)CCNCc1ccc(-c2ccc3ncnc(Nc4ccc(OCc5cccc(F)c5)c(Cl)c4)c3c2)o1 [lapatinib]
Method in brief: (§1)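 Soluble protein was defined as the supernatant remaining after 21,000xg for 90 min, following pooling of heated aliquots and adjustment to 0.5% NP-40 at 4°C. Before that, crude K562 extract at 1 mg/mL protein in PBS pH 7.4 with 1 mM MgCl2 was treated with 10 μM compound for 30 min and heated for 3 min across 48°C-58°C. Quantification used TMTpro 16plex LC-MS/MS with channel sums equalised, and values are log-two fold changes in thermal stability relative to solvent controls from duplicates.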

[2] = compound: CS(=O)(=O)N1CCN(Cc2cc3nc(-c4cccc5[nH]ncc45)nc(N4CCOCC4)c3s2)CC1 [pictilisib]
Method in brief: as §1

[3] = compound: C[C@@H](Oc1cc(-c2cnn(C3CCNCC3)c2)cnc1N)c1c(Cl)ccc(F)c1Cl [crizotinib]
Method in brief: as §1

[4] = compound: C[C@H](C1=CC=C(C=C1)C(=O)NC2=C3C=CNC3=NC=C2)N
Method in brief: as §1

[5] = compound: C[C@H](Nc1ncnc2nc[nH]c12)c1cc2cccc(Cl)c2c(=O)n1-c1ccccc1 [duvelisib]
Method in brief: as §1

[6] = compound: Cc1cc(Nc2cc(CN3CCOCC3)c3nc(C)c(Cc4ccc(Cl)cc4F)n3n2)n[nH]1 [gandotinib]
Method in brief: as §1

[7] = compound: Cc1cc(Nc2cc(N3CCN(C)CC3)nc(Sc3ccc(NC(=O)C4CC4)cc3)n2)n[nH]1 [tozasertib]
Method in brief: as §1

[8] = compound: Cc1ccc(-n2nc(C(C)(C)C)cc2NC(=O)Nc2ccc(OCCN3CCOCC3)c3ccccc23)cc1 [doramapimod]
Method in brief: as §1

[9] = compound: Cc1ccc(NC(=O)c2ccc(CN3CC[C@H](N(C)C)C3)c(C(F)(F)F)c2)cc1Nc1nccc(-c2cncnc2)n1 [bafetinib]
Method in brief: as §1

[10] = compound: Cc1cccc(CC(=O)N2CCc3c2ccc(-c2cn(C)c4ncnc(N)c24)c3F)n1
Method in brief: as §1

Chain of UniProt Q12933 (Q12933 whole entry, looked up): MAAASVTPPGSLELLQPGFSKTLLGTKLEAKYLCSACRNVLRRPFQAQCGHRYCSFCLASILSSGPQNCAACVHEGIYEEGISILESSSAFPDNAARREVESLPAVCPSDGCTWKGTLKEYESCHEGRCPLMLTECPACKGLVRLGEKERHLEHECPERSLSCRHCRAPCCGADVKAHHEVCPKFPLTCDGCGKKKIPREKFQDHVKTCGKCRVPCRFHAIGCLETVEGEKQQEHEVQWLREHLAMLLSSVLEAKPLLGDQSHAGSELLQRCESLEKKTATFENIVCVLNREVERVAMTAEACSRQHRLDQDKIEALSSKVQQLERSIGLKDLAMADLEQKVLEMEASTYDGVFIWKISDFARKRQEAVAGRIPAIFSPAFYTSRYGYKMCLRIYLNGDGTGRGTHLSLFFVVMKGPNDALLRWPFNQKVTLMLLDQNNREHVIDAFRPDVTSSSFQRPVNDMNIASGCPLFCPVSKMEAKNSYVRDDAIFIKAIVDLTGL
Chain of UniProt Q86UE8 (Q86UE8 whole entry, looked up): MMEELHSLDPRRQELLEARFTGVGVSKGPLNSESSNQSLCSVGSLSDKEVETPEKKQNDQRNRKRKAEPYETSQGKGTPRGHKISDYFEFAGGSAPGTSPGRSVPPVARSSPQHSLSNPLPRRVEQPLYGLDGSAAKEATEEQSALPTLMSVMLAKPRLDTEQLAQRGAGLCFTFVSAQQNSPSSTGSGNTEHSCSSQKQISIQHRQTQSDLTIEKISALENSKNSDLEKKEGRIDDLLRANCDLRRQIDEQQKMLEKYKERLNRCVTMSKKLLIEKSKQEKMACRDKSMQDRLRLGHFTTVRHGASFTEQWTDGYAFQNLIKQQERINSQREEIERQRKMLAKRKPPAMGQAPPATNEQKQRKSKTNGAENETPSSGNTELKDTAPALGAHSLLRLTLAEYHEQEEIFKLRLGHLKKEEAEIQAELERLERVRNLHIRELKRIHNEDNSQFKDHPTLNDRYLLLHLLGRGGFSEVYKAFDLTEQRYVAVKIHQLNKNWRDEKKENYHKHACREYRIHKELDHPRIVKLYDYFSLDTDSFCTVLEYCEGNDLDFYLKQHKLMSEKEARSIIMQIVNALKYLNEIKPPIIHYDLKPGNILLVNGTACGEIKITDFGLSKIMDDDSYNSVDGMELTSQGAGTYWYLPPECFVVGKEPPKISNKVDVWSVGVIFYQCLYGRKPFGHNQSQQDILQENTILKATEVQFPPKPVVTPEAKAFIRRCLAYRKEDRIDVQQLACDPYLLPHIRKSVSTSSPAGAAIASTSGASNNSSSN
Chain of UniProt Q9NZI7 (Q9NZI7 whole entry, looked up): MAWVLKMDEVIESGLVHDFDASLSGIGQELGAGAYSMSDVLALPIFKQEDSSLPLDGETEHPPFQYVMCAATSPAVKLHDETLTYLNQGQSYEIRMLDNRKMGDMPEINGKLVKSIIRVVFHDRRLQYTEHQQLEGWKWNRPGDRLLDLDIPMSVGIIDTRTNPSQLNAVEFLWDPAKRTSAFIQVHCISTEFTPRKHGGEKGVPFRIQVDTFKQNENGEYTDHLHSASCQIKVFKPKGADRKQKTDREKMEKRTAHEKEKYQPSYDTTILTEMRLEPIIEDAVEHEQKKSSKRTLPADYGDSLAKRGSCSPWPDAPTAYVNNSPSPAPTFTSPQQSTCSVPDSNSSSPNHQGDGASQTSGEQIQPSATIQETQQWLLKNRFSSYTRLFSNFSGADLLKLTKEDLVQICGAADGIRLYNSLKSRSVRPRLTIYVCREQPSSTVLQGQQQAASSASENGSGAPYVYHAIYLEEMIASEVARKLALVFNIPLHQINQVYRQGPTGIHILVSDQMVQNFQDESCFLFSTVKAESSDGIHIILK
Chain of UniProt P06753 (P06753 whole entry, looked up): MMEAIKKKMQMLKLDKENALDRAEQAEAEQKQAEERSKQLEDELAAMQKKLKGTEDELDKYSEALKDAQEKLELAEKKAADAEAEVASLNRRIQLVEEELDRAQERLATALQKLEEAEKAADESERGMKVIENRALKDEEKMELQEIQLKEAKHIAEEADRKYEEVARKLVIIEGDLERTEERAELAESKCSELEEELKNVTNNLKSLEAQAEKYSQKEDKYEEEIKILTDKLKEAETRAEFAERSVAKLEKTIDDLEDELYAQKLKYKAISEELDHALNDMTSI
Chain of UniProt Q14139 (Q14139 whole entry, looked up): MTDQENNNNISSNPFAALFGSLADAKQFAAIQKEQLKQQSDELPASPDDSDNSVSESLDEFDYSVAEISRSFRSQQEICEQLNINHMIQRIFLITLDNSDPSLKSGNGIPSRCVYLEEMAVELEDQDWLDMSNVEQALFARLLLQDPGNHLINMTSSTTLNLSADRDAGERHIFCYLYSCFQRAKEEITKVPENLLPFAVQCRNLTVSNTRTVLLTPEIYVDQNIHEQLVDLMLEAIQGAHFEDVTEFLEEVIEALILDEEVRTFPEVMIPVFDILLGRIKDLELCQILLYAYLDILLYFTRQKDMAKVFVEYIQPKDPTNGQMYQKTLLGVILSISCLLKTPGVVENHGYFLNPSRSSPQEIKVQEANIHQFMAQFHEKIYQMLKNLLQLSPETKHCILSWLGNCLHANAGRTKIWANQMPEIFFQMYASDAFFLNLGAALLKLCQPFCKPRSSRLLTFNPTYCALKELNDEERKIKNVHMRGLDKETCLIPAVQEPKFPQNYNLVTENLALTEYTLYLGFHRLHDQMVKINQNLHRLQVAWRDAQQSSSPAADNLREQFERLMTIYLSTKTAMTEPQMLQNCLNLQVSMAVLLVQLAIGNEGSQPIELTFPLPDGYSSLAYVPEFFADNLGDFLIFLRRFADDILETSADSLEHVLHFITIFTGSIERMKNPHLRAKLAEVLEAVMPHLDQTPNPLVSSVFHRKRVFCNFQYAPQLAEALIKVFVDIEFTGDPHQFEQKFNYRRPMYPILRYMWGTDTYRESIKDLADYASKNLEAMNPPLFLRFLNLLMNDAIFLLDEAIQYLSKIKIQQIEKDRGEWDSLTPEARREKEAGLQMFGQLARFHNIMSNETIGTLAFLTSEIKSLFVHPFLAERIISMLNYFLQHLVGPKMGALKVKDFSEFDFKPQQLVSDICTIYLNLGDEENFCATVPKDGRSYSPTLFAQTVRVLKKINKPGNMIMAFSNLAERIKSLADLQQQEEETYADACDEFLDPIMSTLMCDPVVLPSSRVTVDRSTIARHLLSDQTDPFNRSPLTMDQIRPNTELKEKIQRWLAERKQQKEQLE
Chain of UniProt Q6PJ69 (Q6PJ69 whole entry, looked up): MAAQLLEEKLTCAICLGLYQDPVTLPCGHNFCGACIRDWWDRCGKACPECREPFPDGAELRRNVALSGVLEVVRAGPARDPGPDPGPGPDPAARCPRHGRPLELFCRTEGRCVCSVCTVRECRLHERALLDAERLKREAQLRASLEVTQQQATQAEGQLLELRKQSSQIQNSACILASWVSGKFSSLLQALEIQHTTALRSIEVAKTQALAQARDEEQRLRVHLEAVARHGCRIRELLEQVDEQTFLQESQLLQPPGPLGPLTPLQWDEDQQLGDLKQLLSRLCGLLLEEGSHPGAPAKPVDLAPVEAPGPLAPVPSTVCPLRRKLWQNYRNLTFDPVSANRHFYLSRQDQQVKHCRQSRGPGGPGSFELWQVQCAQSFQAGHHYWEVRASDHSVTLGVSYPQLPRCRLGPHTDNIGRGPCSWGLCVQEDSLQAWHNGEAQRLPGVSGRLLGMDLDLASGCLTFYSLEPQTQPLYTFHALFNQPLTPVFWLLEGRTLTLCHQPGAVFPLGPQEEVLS
Chain of UniProt Q9H497 (Q9H497 whole entry, looked up): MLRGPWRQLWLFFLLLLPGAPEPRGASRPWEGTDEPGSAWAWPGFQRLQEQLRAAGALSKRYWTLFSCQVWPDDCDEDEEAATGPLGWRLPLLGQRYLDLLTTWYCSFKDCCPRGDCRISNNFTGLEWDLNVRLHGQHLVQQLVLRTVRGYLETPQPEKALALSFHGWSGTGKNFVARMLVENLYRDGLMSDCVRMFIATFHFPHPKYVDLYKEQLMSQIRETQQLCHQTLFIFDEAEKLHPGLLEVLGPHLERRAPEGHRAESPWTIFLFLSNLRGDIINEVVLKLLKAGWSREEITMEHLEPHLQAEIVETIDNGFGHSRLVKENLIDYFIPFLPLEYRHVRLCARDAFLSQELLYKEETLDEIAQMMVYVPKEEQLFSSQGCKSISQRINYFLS
Chain of UniProt P04350 (P04350 whole entry, looked up): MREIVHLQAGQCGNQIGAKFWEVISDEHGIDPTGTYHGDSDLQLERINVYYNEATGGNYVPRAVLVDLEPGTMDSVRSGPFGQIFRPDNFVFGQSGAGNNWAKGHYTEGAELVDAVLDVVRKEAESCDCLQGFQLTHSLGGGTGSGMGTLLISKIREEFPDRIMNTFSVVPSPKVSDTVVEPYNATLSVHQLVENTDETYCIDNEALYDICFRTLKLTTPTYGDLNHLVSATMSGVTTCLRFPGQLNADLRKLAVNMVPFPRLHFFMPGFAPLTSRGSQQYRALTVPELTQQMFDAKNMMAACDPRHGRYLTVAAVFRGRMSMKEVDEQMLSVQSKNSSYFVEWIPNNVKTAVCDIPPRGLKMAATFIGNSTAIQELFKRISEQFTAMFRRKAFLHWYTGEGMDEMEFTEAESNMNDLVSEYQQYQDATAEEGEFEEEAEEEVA
Chain of UniProt Q53H54 (Q53H54 whole entry, looked up): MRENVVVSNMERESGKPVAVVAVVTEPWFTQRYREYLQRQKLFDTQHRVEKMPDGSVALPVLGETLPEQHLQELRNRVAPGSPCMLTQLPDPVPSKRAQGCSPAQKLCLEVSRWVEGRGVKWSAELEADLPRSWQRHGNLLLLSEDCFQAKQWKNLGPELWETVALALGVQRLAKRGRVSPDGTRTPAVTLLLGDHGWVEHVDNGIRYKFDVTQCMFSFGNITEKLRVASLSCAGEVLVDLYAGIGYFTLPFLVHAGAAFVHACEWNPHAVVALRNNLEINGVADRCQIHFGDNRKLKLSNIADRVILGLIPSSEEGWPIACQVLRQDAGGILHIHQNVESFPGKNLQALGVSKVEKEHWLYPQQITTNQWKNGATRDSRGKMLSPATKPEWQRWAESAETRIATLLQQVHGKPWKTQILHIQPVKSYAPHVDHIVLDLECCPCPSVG

Row | Target | log2 fold change [1] | log2 fold change [2] | log2 fold change [3] | log2 fold change [4] | log2 fold change [5] | log2 fold change [6] | log2 fold change [7] | log2 fold change [8] | log2 fold change [9] | log2 fold change [10]
1 | TLK2 isoform 2 (UniProt Q86UE8) | -0.041 | 0.112 | -0.029 | -0.115 | -0.042 | 0.351 (active) | 0.126 | 0.006 | 0.004 | 0.049
2 | UBTF (UniProt P17480) | -0.013 | -0.024 | -0.037 | 0.071 | -0.015 | -0.103 | 0.004 | -0.008 | -0.039 | -0.011
3 | TUBB4A (UniProt P04350) | -0.095 | -0.055 | -0.001 | -0.081 | 0.059 | 0.051 | -0.138 | -0.025 | -0.026 | -0.01
4 | UBP1 (UniProt Q9NZI7) | 0.049 | -0.004 | -0.202 | 0.206 | -0.025 | -0.01 | -0.043 | 0.15 | -0.029 | -0.124
5 | TECR (UniProt Q9NZ01) | -0.082 | -0.032 | -0.138 | 0.011 | -0.056 | -0.448 (active) | 0.056 | -0.045 | -0.049 | 0.015
6 | TPM3 isoform 2 (UniProt P06753) | -0.012 | 0.021 | 0.093 | 0.095 | 0.003 | -0.169 | 0.067 | 0.02 | 0.055 | -0.152
7 | TUBA1C (UniProt Q9BQE3) | 0.004 | -0.057 | -0.045 | -0.013 | -0.019 | 0.062 | -0.008 | -0.026 | 0.005 | 0.021
8 | UBE2L6 (UniProt O14933) | 0.059 | 0.062 | -0.014 | 0.088 | 0.033 | -0.105 | 0.109 | -0.013 | -0.267 | -0.024
9 | UBL4A (UniProt P11441) | -0.003 | -0.057 | 0.112 | 0.253 (active) | 0.007 | -0.157 | 0.076 | -0.029 | -0.044 | -0.06
10 | TTC27 (UniProt Q6P3X3) | -0.01 | 0.005 | -0.041 | -0.033 | 0.04 | -0.129 | 0.004 | 0.048 | -0.066 | 0.04
11 | TBC1D23 (UniProt Q9NUY8) | -0.007 | -0.016 | -0.031 | -0.033 | -0.012 | 0.03 | 0.034 | 0.017 | -0.027 | 0.048
12 | TMEM263 (UniProt Q8WUH6) | 0.149 | 0.015 | 0.06 | -0.072 | 0.02 | 0.178 | -0.066 | 0.112 | -0.028 | 0.208
13 | TPP2 (UniProt Q5VZU9) | -0.023 | 0.069 | -0.057 | -0.309 (active) | 0.02 | 0.104 | -0.087 | -0.029 | -0.044 | 0.137
14 | UFM1 (UniProt P61960) | 0.134 | 0.033 | 0.191 | 0.566 (active) | 0.077 | -0.36 | -0.002 | 0.022 | 0.102 | -0.319
15 | UBE2D1 (UniProt P51668) | 0.052 | 0.043 | 0.01 | -0.012 | 0.031 | -0.047 | 0.081 | 0.038 | -0.058 | -0.033
16 | TRIM65 (UniProt Q6PJ69) | 0.028 | -0.035 | -0.046 | -0.06 | 0.072 | -0.102 | 0.042 | -0.02 | 0.034 | 0.088
17 | TMPO (UniProt P42166) | 0.018 | -0.012 | 0.016 | -0.179 | 0.023 | -0.048 | 0.016 | -0.017 | -0.021 | 0.034
18 | TCAF2 (UniProt A6NFQ2) | 0.024 | -0.017 | -0.108 | -0.02 | 0.004 | -0.098 | 0.008 | -0.03 | -0.048 | 0.041
19 | TRMT12 (UniProt Q53H54) | 0.064 | -0.02 | -0.03 | -0.289 | 0.055 | -0.054 | -0.021 | 0.059 | -0.021 | 0.14
20 | TBL2 (UniProt Q9Y4P3) | -0.025 | -0.002 | -0.007 | -0.068 | 0.014 | -0.053 | 0.063 | 0.032 | -0.013 | 0.055
21 | TROAP (UniProt Q12815) | 0.001 | -0.088 | 0.038 | -0.065 | -0.095 | 0.072 | -0.009 | -0.008 | -0.1 | 0.004
22 | TSPAN13 (UniProt O95857) | 0.017 | 0.015 | 0.011 | -0.387 (active) | -0.241 | 0.32 | -0.207 | 0.119 | 0.038 | 0.055
23 | TUBB1 (UniProt Q9H4B7) | -0.006 | -0.007 | -0.025 | 0.093 | -0.01 | -0.015 | -0.027 | -0.046 | 0.036 | -0.06
24 | UBR5 (UniProt O95071) | -0.003 | -0.009 | -0.055 | -0.01 | -0.004 | -0.018 | 0.001 | 0.012 | -0.047 | 0.046
25 | TRAPPC10 (UniProt P48553) | 0 | 0 | -0.034 | -0.101 | -0.016 | 0.022 | -0.01 | -0.027 | -0.007 | 0.074
26 | TRAF2 isoform 2 (UniProt Q12933) | -0.032 | 0.004 | -0.032 | -0.047 | 0.006 | -0.045 | 0.007 | 0.005 | -0.011 | 0.053
27 | UBE4A isoform 2 (UniProt Q14139) | -0.019 | -0.007 | -0.059 | -0.009 | 0.016 | -0.15 | 0 | 0.004 | -0.054 | 0.043
28 | TOR3A (UniProt Q9H497) | -0.43 (active) | -0.077 | 0.023 | -0.078 | 0.012 | 0.012 | -0.047 | -0.024 | 0.046 | 0.048
29 | UBA1 (UniProt P22314) | -0.005 | -0.003 | -0.037 | -0.012 | 0.011 | -0.017 | -0.005 | 0.009 | -0.017 | 0.023
